Screens from PubChem BioAssay.
ALDH1A1 inh: qHTS Assay for Inhibitors of Aldehyde Dehydrogenase 1 (ALDH1A1); Purified ALDH1A1, NADH fluorescence, propionaldehyde substrate; Aldehyde dehydrogenase 1A1 (Homo sapiens), P00352; Potency, µM (doses to about 75.3 µM), for inactives: top-dose activity, negative = inhibition, usual class: inhibitors; actives 7.3% (n = 220,000);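 also: plate controls were no enzyme wells and a reference inhibitor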
JMJD2E inh: qHTS Assay for Inhibitors of Human Jumonji Domain Containing 2E (JMJD2E); Lysine-specific demethylase 4E (Homo sapiens), B2RXH2; JMJD2E catalytic domain, FDH-coupled NADH fluorescence (FDH is formaldehyde dehydrogenase); Potency, µM (doses to about 57.1 µM), inactives show at the top dose activity change, negative = inhibition, hits mostly inhibitors; actives 1.6% (n = 230,000);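 also: 0% = wells with enzyme and -100% = buffer wells without enzyme; nearly all actives have a fitted effect of over 50% in size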
HTT cytoprotect: qHTS Multiplex Assay to Identify Dual Action Probes in a Cell Model of Huntington: Cytoprotection (ATP); PC12 HTT-Q103 induced, cytoprotection, ATP luminescence, 40 h; Potency, µM (highest dose often 56.4 µM), for the others: cytoprotection (ATP increase), most hits filed as activators; actives 0.14% (n = 230,000); AID 1471, 2008; active = well fitted curve in the direction sought with a large enough effect; inconclusive = small, poorly fitted or top-dose-only effect, or another doubt; inactive = no such curve, though single readings can be large; an effect the other way counts as inactive or inconclusive; also: % of control where 0% means no effect; nearly all actives have a fitted effect of over 45% in size
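Compounds were screened for protection of PC12 cells against cell death after tebufenozide induction (100 nM final) of mutant Huntingtin exon 1 (Q103) fused to GFP.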
HPGD block: qHTS Assay for Inhibitors of HPGD (15-Hydroxyprostaglandin Dehydrogenase) | actives 4.3% (n = 150,000) | Potency, µM, for inactives: top-dose activity change, negative = inhibition, usual class: inhibitors | AID 894, 2007 | 15-hydroxyprostaglandin dehydrogenase [NAD(+)] (Homo sapiens), P15428 | purified HPGD, NADH fluorescence kinetic, PGE2 substrate; also: % is scaled to controls: 0 for no effect and ±100 for the full control effect
Target sequence (P15428 whole entry, looked up): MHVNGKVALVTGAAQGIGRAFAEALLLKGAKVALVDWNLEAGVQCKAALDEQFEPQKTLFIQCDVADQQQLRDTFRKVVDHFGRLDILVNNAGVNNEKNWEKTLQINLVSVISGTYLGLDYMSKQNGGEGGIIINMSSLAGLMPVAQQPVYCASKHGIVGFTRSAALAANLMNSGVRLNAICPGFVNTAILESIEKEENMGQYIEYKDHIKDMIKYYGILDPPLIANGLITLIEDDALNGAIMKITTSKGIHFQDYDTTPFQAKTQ
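20 nM HPGD preincubated 15 min at room temperature with compound in 50 mM Tris-HCl pH 8, 0.01% Tween 20. Started with 1 mM NAD+ and 30 uM prostaglandin E2; NADH fluorescence (360/450 nm) read 5 times over 30-s intervals, last minus first.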
HttQ103 aggreg: qHTS Multiplex Assay to Identify Dual Action Probes in a Cell Model of Huntington: Aggregate Formation (GFP); AID 1688, 2009; PC12 HttQ103-GFP aggregates, Acumen cytometry, 40 h; actives 1.1% (n = 220,000); Potency, µM (top dose mostly 46.1 µM), for inactives: top-dose activity change, negative = inhibition, actives largely listed as inhibitors; active = well fitted curve in the direction sought with a large enough effect; inconclusive = small, poorly fitted or top-dose-only effect, or another doubt; inactive = no such curve, though single readings can be large; an effect the other way counts as inactive or inconclusive; also: % is scaled to controls: 0 for no effect and ±100 for the full control effect; nearly all actives have a fitted effect of over 60% in size
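Aggregates are detected as GFP objects 1–25 µm with signal 6 STDEV over background in lysates of induced PC12 cells. These carry Huntingtin exon 1 with 103 glutamines fused to GFP under an ecdysone promoter; compounds titrated.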
LMNA splice mod: qHTS Assay for Modulators of Lamin A Splicing | actives 0.01% (n = 200,000) | Potency, µM (top dose mostly 46.1 µM), for the others: at the highest dose ratio change, negative = inhibition, actives largely listed as inhibitors | HeLa LMNA splicing GFP/RFP minigene ratio, 48 h; active = well fitted inhibition curve with a large enough effect in the signal ratio, with a control signal flat, not every such curve was filed as active; inconclusive = small, poorly fitted or top-dose-only effect, or effect the other way, or a change in a side signal; the % refers to the signal ratio; also: % is scaled to controls: 0 for no effect and ±100 for the full control effect
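S3 HeLa stable clones carrying a lamin A-EGFP splicing minigene plus DsRed2 were seeded at 600 cells/well in Opti-MEM with 2% FBS, pin-dosed and incubated 48 h at 37°C. Acumen cytometry (488 nm) gave the GFP/RFP total-intensity ratio.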
* hit, by the source's call; [ ] = remark or other dose. This is a sample that favours compounds with a hit; in the whole collection about 9.2% have one here. Unless noted, calls follow the shape of the dose curve; as a rule, active = well fitted inhibition curve with a large enough effect (not every such curve was filed as active); inconclusive = small, poorly fitted or top-dose-only effect, or another doubt; inactive = no such curve, though single readings can be large or run the other way. Potency is read from the fitted curve at half-maximal effect.

What do the screens show for `COc1ccccc1C(=O)C1CCCN(C(=O)CCc2ccccn2)C1` (stereo unspecified)?
ALDH1A1 inh: 18µM*; JMJD2E inh: -12%; HTT cytoprotect: 5%; HttQ103 aggreg: -33%

What do the screens show for `COc1ccc(C)cc1NC(=O)c1cc(S(=O)(=O)N2CCc3ccccc3C2)ccc1F`?
LMNA splice mod: -14%[46 µM]

Results for Cn1nc(C(=O)Nc2cccc(C(F)(F)F)c2)c2c1-c1ccccc1S(=O)(=O)C2 ?
LMNA splice mod: 0%[46 µM]

Results for COc1ccc(/C(C)=N/NC(=O)Cn2nc([N+](=O)[O-])cc2C)cc1 ?
JMJD2E inh: 6%; HTT cytoprotect: -3%[10 µM]; HttQ103 aggreg: -10%[9.22 µM]

How did CCOc1ccc(S(=O)(=O)N/N=C2/CC(c3ccccc3)Oc3ccccc32)cc1 (stereo unspecified) do in these assays?
ALDH1A1 inh: inconclusive; JMJD2E inh: 6%; HTT cytoprotect: -31%; HPGD block: -8%; HttQ103 aggreg: inconclusive; LMNA splice mod: -15%

How did CCCS(=O)(=O)c1nc(S(=O)(=O)c2ccc(C)cc2)c(NCc2ccccn2)s1 do in these assays?
ALDH1A1 inh: 14µM*; JMJD2E inh: -7%; HTT cytoprotect: -45%; HttQ103 aggreg: -5%

How did COc1ccc(COc2ccc(C3C(S(=O)(=O)c4ccccc4)CON3C)cc2OC)cc1 (stereo unspecified) do in these assays?
ALDH1A1 inh: 8.9µM*; JMJD2E inh: -3%; HTT cytoprotect: 6%[10 µM]; HttQ103 aggreg: -22%; LMNA splice mod: inconclusive

What do the screens show for `CCCCCn1c(CN2CCN(c3cccc(Cl)c3)CC2)nc2c1c(=O)n(C)c(=O)n2C`?
ALDH1A1 inh: 3.5µM*; JMJD2E inh: -8%; HTT cytoprotect: -14%[0.074 µM]; HPGD block: -12%; HttQ103 aggreg: inconclusive; LMNA splice mod: inconclusive

Results for CC1(C)Cc2ccccc2-c2n[nH]c(=S)n21 ?
ALDH1A1 inh: 13µM*; JMJD2E inh: -5%; HTT cytoprotect: -1%; HPGD block: -22%; HttQ103 aggreg: -5%; LMNA splice mod: inconclusive

What do the screens show for `O=C(/C=C/c1cccc([N+](=O)[O-])c1)Nc1cccc(NC(=O)c2cccs2)c1`?
ALDH1A1 inh: inconclusive; JMJD2E inh: 2%; HPGD block: -11%; HttQ103 aggreg: inconclusive; LMNA splice mod: inconclusive

Results for COc1cc(/C=C2\SC(c3ccc(C)cc3)=NC2=O)cc(OC)c1OC ?
ALDH1A1 inh: inconclusive; JMJD2E inh: -8%; HTT cytoprotect: 24%[10 µM]; HPGD block: inconclusive; HttQ103 aggreg: 8%; LMNA splice mod: -16%

How did CC(C)[C@H](Nc1ncnc2nc[nH]c12)C(=O)O do in these assays?
ALDH1A1 inh: 2%[13.5 µM]; HTT cytoprotect: -17%[10 µM]; HPGD block: -5%

What do the screens show for `Cc1ccc(NC2=C/C(=N/S(=O)(=O)c3cccs3)c3ccccc3C2=O)cc1`?
ALDH1A1 inh: 12%; JMJD2E inh: 3%; HPGD block: -3%; HttQ103 aggreg: 3.5µM*; LMNA splice mod: inconclusive

Results for Cc1occc1C(=O)NC(C)CCc1ccccc1 (stereo unspecified) ?
ALDH1A1 inh: -2%; JMJD2E inh: 0%; HTT cytoprotect: -17%[10 µM]; HPGD block: -5%; HttQ103 aggreg: 4%; LMNA splice mod: 10%

How did COc1ccc(-c2nnc(NC(=O)c3ccc(S(=O)(=O)N4COCC4(C)C)cc3)o2)cc1 do in these assays?
ALDH1A1 inh: -13%; JMJD2E inh: inconclusive; HTT cytoprotect: -59%; HPGD block: -10%; HttQ103 aggreg: 32µM*; LMNA splice mod: inconclusive
